Bioassay records (PubChem BioAssay)
RAM inhibit: yeast RAM network inhibition | S. cerevisiae dse1pr::URA3 reporter, 5-FOA growth OD615, 2 d; analog-sensitive cbk1-as2 kinase mutant strain | inhibition, % at 50 µM | hit rate 1.8% among 190,000 | AID 868;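 active = inhibition above a set limit, 3 SD over mean compound inhibition, cut at about 8.4% in these data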;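 also: 0% = DMSO-only wells with no growth and 100% = 10 µM 1-NA-PP1 full growth; inhibition rescues growth on 5-FOA so higher OD means more RAM inhibition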
PGE2 EP2 inh: inhibitors of human EP2 prostaglandin E2 receptor | inhibition, % at 25 µM | AID 1422 | hit rate 0.52% among 260,000 | P43116 | C6 glioma cells expressing human EP2, cAMP TR-FRET; cells stimulated with saturating PGE2;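 active = percent inhibition above 40 after rounding to a whole number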;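 also: rat C6 glioma host cells with rolipram phosphodiesterase inhibitor present; the protocol text gives 20 µM as final concentration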
Target sequence (P43116 whole entry, looked up): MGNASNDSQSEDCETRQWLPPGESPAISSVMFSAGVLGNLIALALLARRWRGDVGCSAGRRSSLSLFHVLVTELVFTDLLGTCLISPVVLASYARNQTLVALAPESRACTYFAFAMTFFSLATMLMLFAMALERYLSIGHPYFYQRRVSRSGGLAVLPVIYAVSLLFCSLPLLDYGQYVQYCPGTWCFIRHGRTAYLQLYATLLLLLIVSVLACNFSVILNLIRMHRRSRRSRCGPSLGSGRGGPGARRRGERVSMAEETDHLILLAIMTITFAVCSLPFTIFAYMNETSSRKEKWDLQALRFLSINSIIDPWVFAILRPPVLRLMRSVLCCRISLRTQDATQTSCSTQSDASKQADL
SKN-1 block: inhibitors of C. elegans SKN-1; C. elegans VP596 Pgst-4::GFP/RFP ratio, acrylamide-induced, 24 h; inhibition, % at 21.8 µM; hit rate 0.49% among 360,000; AID 624304;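 active = interference check ratio from 0.5 to 1.5 plus GFP to RFP signal ratio inhibition reaching or exceeding a fixed threshold, cut at about 30% in these data, passing the limit was not always enough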
PG9 Ab binder: small molecules binding HIV-1 gp120 antibody PG9; TR-FRET gp120-PG9 antibody binding; inhibition, % at 6.7 µM; hit rate 0.43% among 360,000; AID 624416; in the data active = inhibition above about 8.5%
NR1D1 modulator: Rev-erb alpha (human) modulation; AID 1259318; Rev-erbα–FITC-DNA binding, fluorescence polarization, 90 min; activity, % at 10 µM; P20393; hit rate 0.79% among 370,000;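 active = activity above about 14%, limit read from the data; passing the limit was not always enough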;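 also: 0% = DMSO wells with 35 nM protein and 100% = DMSO wells with 750 nM protein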
EP2 mod: modulators of human EP2 prostaglandin E2 receptor. P43116. EP2-expressing cells, cAMP HTRF FRET, PGE2 co-stimulation. induction, % at 25 µM. hit rate 0.83% among 260,000. AID 940;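 active = compounds whose cAMP rise, as percent of the full-agonist control response, exceeds 60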;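 also: rat C6 glioma line stably carrying human EP2 under a CMV promoter; the protocol text gives 20 µM as final concentration; 100% = response of wells given 1 µM PGE2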
RAM efflux-def: RAM network inhibition, efflux-deficient strain; shares compounds with RAM inhibit; 1,200 tested, under 10 active; max inhibition, %; S. cerevisiae efflux-deficient reporter strain, 5-FOA growth OD615, 2 days; call rule not given here;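 also: plate controls were vehicle for no effect and reference inhibitor for full effect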
An asterisk follows results filed as active; x = not tested or not shown. Rows were chosen to be rich in hits. Some 2.9% of all compounds tested hit in one or more screens of this group.

SMILES	RAM inhibit	PGE2 EP2 inh	SKN-1 block	PG9 Ab binder	NR1D1 modulator	EP2 mod	RAM efflux-def
CCCCNS(=O)(=O)c1ccc(NS(=O)(=O)c2c(C)cc(C)cc2C)cc1	11.8*	6.0	-11.1	2.5	-5.3	16.1	1.1
Cc1ncc(-c2ccncc2)c(C2CCCN(C(=O)c3sc(C)nc3C)C2)n1 (stereo not drawn)	x	x	x	x	x	-8.3	x
Cc1ccc(NC(=O)CSc2nnc(NC(=O)C3CCC3)s2)cc1Cl	x	15.5	x	x	x	-6.1	x
COC(=O)c1c(CSc2ccc(C)c(C)c2)noc1C(=O)NCc1ccc(OC)cc1	12.1*	14.6	1.8	0.1	-5.7	18.8	1.9
O=C(NC1CCCC1)C(c1ccc(F)cc1)N(C(=O)c1ccc2c(c1)OCCO2)C1CCCC1 (stereo not drawn)	x	6.5	x	x	x	23.0	x
CCCc1nn(C)c(C(=O)Nc2ccc(C(C)(C)C)cc2)c1Cl	13.0*	4.1	16.3	0.4	1.4	-1.6	3.9
CCc1ccc([C@H]2[C@@H]3C(=O)C[C@@H]4C(=O)N(CC)C(=O)[C@@H]4[C@@H]3CN2S(=O)(=O)c2ccc(C)cc2)cc1	x	x	6.4	-1.3	-2.8	x	x
COC(=O)CCCCC1SCC(NC(=O)c2ccccc2)C1=O (stereo not drawn)	2.0	10.3	-1.6	-1.8	3.0	-38.4	x
CCN(CC)S(=O)(=O)c1cccc(-c2nnc(SCc3nc4ccccc4s3)o2)c1	15.3*	3.1	6.9	0.0	-1.7	2.5	2.5
CCCC1S/C(=N/N=C/c2ccc(C)cc2)N(Cc2ccc(OC)cc2)C1=O (stereo not drawn)	12.2*	7.1	5.9	-0.6	-0.4	14.3	4.9
CCOC(=O)c1cc2sccc2n1CC(=O)N1CCCc2ccccc21	1.5	9.4	10.3	-3.4	1.5	-2.0	x
O=C(Nc1ccc(-c2nc3ccccc3s2)cc1)c1cc(-n2cnnc2)ccc1Cl	15.5*	8.2	0.7	-0.8	-1.2	-34.1	4.9
O=C(Nc1cnc2ccccc2c1)c1cccnc1	0.5	2.9	-2.4	-0.3	2.2	-21.9	x
Cc1ccc(SCCNC(=O)c2ccc(C)c(S(=O)(=O)Nc3ccccc3C)c2)cc1	16.7*	24.7	9.2	-0.1	0.6	-33.7	3.1
CC(C)CNc1nnnc2c1sc1nc(N3CCOCC3)c3c(c12)CC(C)(C)SC3	4.5	5.1	20.8	0.7	-5.0	9.3	x
CC(=O)c1ccc(NC(=O)COC(=O)CCC(=O)c2cccs2)cc1	2.3	7.1	1.4	-0.2	1.0	-0.5	x
COc1cc(C)c(CN2CCC(O)(c3ccc(C)cc3)CC2)cc1OC	x	9.2	x	x	x	-47.5	x
Cc1ccc(Oc2ccc(NC(=O)CCC(=O)OCC(=O)c3cccs3)cc2)cc1C	12.8*	6.9	10.7	-1.3	2.6	9.8	2.7
COc1ccc(-c2cc(C(F)(F)F)nc(SCC(=O)N3CCCc4ccccc43)n2)cc1OC	x	13.1	x	x	x	-18.2	x
N#Cc1nc(COc2cccc(Cl)c2)oc1N1CCN(c2ccccc2)CC1	16.1*	6.5	1.1	x	-1.1	-51.5	3.3
CC1(C)C(=O)NCCN1C(=O)Cn1nc(C(c2ccccc2)c2ccccc2)oc1=O	x	x	x	x	x	-21.1	x
O=C(c1ccccc1)c1cnc[nH]1	x	12.3	8.2	-1.2	4.3	10.8	x
COc1ccc(-c2csc(NCc3ccco3)n2)cc1C	13.1*	7.2	26.1	x	x	-4.2	5.1
COc1ccc(C)cc1S(=O)(=O)N(CC(=O)Nc1cc([N+](=O)[O-])ccc1C)c1ccc(C)c(C)c1	5.3	10.0	6.1	-1.2	-2.8	14.7	x
COCCNc1nc(SCc2ccccc2)nc2sc3c(c12)CCC3	14.2*	8.6	-1.7	0.5	1.0	39.4	2.7
SMILES	RAM inhibit	PGE2 EP2 inh	SKN-1 block	PG9 Ab binder	NR1D1 modulator	EP2 mod	RAM efflux-def
Cn1c(=O)cc(OCCCC(=O)NCc2ccc(F)cc2Cl)c2ccccc21	15.6*	14.5	21.0	-2.4	3.5	-66.1	1.0
COc1cc(OC)c(C(=O)OCC(=O)c2ccc3c(c2)NC(=O)CO3)cc1OC	x	x	-3.0	0.8	-4.0	x	x
O=C(Nc1ccccc1Cc1ccccc1)c1oc2ccccc2c1COc1ccccc1	11.8*	8.2	-8.6	-1.8	-5.7	37.4	3.8
O=C(/C=C/c1cccc([N+](=O)[O-])c1)NCCSCc1cccc(Cl)c1	11.5*	7.3	5.0	0.0	4.3	-56.1	2.0
CCCN1C(=O)/C(=C/c2ccc(C)s2)SC1=Nc1ccc(OC)cc1	20.7*	8.9	2.4	0.7	0.8	13.3	2.5
COc1ccccc1-n1cnc2c(c1=O)c1nc3ccccc3nc1n2-c1ccc(C)cc1	11.4*	1.1	7.0	1.1	-30.3	15.2	3.2
CC(=O)OCc1ccc(CN[C@@H]2CCC(=O)N[C@H]2c2cc(F)cc(F)c2)o1	x	5.4	x	x	x	-24.3	x
COc1ccc(C)cc1N1C(=N)/C(=C2/Nc3ccccc3S2)C(c2ccccc2)C1=O (stereo not drawn)	13.5*	5.2	9.3	-2.1	1.2	5.9	3.1
CC1CCc2nc(NC(=O)Nc3ccc4c(c3)OCO4)sc2C1 (stereo not drawn)	22.8*	7.2	4.8	1.4	-1.6	-0.7	1.9
COc1ccc(CN2C(=O)c3ccccc3C(/C=N\OCc3ccc(C)cc3)C2=O)cc1 (stereo not drawn)	13.6*	9.4	8.3	0.1	4.5	-7.1	4.1
Cc1nn(C)c(C)c1NC(=O)CN1N=C(c2ccccc2)Cn2c(cc3sccc32)C1=O	x	x	x	x	x	-19.1	x
COc1ccc(NC(=O)CSc2nc3cc(C)cc(C)c3cc2C#N)cc1	x	20.3	x	x	x	32.3	x
CCN1CCCC1CN(Cc1ccccn1)Cc1cccc(OC)c1O (stereo not drawn)	x	8.6	x	x	x	2.1	x
Cc1cccc(NC2=Nc3ccccc3N3C2=Nc2c(c(C)nn2-c2ccccc2)C3c2ccc(O)c(O)c2)c1 (stereo not drawn)	11.6*	12.1	2.1	0.5	6.1	10.3	9.2
CCN(CC)c1ccc(/C=C(/C#N)c2nc3ccc(C)cc3[nH]2)c(OC(C)C)c1	0.1	5.8	18.1	-2.5	x	-12.8	x
Cc1ncc(-c2ccncc2)c(C2CCCN(C(=O)c3cnccn3)C2)n1 (stereo not drawn)	x	x	x	x	x	19.0	x
Cc1cc(C)c2cc(C#N)c(SCC(=O)Nc3c(C)cccc3C)nc2c1	x	14.1	x	x	x	12.1	x
COc1cccc(C(=O)NN2c3ccccc3CCc3ccccc32)c1	12.9*	5.2	7.1	0.5	-1.3	-27.4	2.0
COc1cccc(N/C(SC)=C(/C#N)C(=O)NCc2cccs2)c1	6.5	3.7	2.2	0.7	8.2	23.3	x
C=CCOc1c(Br)cc(CNc2ccc(NC(=O)C(C)C)c(OC)c2)cc1OCC	12.0*	6.0	2.5	-5.7	0.8	18.1	2.5
